High-throughput results: PubChem, Center for Chemical Genomics, University of Michigan
TAR Tat displ: TAR RNA-Tat peptide displacers, HIV-1, primary screen, biochemical, FRET, FAM/TAMRA-labeled Tat; 100,000 tested, 0.6% active; HIV-1 TAR RNA, Tat peptide displacement FRET; hits give high values; z-score (concentration not given with the values); AID 1259389, 2018; active = z-score of 3 or more in at least 2 runs
CDC25B CDK2 inh: primary biochemical HTRF screen for blockers of M-phase inducer phosphatase 2 binding to CDK2/cyclin A; 94,000 tested, 0.72% active; P30305+P24941; z-score (concentration not given with the values); HTRF CDC25B-CDK2/CyclinA binding, anti-His/anti-Flag; hits give high values; in the data active = z-score above about 3.2
A number is an active result; . = inactive; / = no result given. Rows were chosen to be rich in hits. Some 0.9% of all compounds tested hit in one or more screens of this group.

SMILES	TAR Tat displ	CDC25B CDK2 inh
CC(N)=NCCCC[C@@H](N)C(=O)O	/	.
CCOC(=O)c1c(C)oc2c1c(CN1CCCC(C(=O)OCC)C1)c(O)c1ccccc12 (stereo not drawn)	/	.
COc1cccc([C@@H]2Nc3ccc(C(=O)O)cc3[C@@H]3C=CC[C@@H]32)c1OC	.	.
COc1ccc(-c2ccc(NS(=O)(=O)c3ccc(Cl)cc3)cc2)nn1	.	/
Cc1ccc(C(O)(Cc2ccccc2)C(CN2CCOCC2)c2ccccc2)cc1 (stereo not drawn)	.	.
O=c1ccc(-c2ccc(S(=O)(=O)Nc3ccc(Oc4ccc(Cl)cc4)cc3)s2)n[nH]1	.	/
COc1ccc(-n2ccnc(NCc3ccco3)c2=O)cc1	.	/
CC(C)CCN1CSC2=C(C#N)C(c3ccc(F)cc3)CC(=O)N2C1 (stereo not drawn)	.	5
COC(=O)C1C(=O)OC(C)(C)C2CCC(C)CC12 (stereo not drawn)	/	.
C=CCN1C(=S)Nc2cccc[n+]2[B-]1(CCCC)CCCC	/	3.9
COc1ccc(S(=O)(=O)N2CCc3cc4cccc(C)c4nc32)cc1	.	.
CN1C(C(=O)Nc2sc3c(c2C(N)=O)CCCC3)=CC(c2ccco2)=NS1(=O)=O	.	.
Cc1cc(C)c2c(n1)nn1c(C)c(CCC(=O)NC3CCCC3)c(C)nc21	.	.
Nc1nc(F)c(Cl)c2c1Oc1ccccc1O2	/	.
CSc1cccc(NS(=O)(=O)c2ccc3[nH]c(=O)c(=O)[nH]c3c2)c1	.	.
COc1ccc(Nc2nc(-c3cc4c(ccc5ccccc54)oc3=O)cs2)cc1	/	10.4
Cc1nc(N)sc1-c1csc(Nc2ccccn2)n1	/	18
O=C(/C=C/c1ccccc1)Nc1ccc2c(c1)C(=O)c1ccccc1C2=O	/	.
CCOC(=O)c1c(C)oc2ncnc(N3CCCC3)c12	.	/
CSc1ccc(NC(=O)NCCCN2CCc3ccccc3C2)cc1	.	.
Cc1ccc(-c2nc(SCC(=O)Nc3ccc(C)c(C)c3)n3[nH]c(=O)cc3n2)cc1	19	/
COc1ccc(C2Nc3ccccc3NC3=C2C(=O)CC(c2ccco2)C3)cc1 (stereo not drawn)	/	.
Cc1ccc2c(=O)c(C(=O)O)c[nH]c2n1	19.6	.
O=C(O)c1ccc2nc3c(nc2c1)-c1cccc2cccc-3c12	5.9	.
O=C(Nc1cccc2cccnc12)c1ccco1	.	5.6
SMILES	TAR Tat displ	CDC25B CDK2 inh
COC(=O)C1Nc2ccccc2S(=O)(=O)N1Cc1ccc(F)cc1 (stereo not drawn)	.	.
CN(C)c1ccc(C2Nc3cccc4cccc(c34)N2)cc1	.	.
FC(F)(F)C(=C(NC(=S)n1cnc2ccccc21)C(F)(F)C(F)(F)F)C(F)(F)F	/	.
CC(=O)NS(=O)(=O)c1ccc(NC(=O)CCN2C(=O)/C(=C/c3ccccc3)SC2=S)cc1	/	.
CCNc1cc(N2CCN(C)CC2)c2noc3c2c1C(=O)c1ccccc1-3	.	.
Cc1ccc(S(=O)(=O)Nc2c3ccccc3c(O)c3c4c(oc23)CC(C)(C)CC4=O)cc1	/	17.9
O=C(O)c1cc(O)c(O)c(O)c1	6.8	/
CCOC(=O)c1ncn(-c2ccccc2)n1	.	.
CC(=O)NC1=NN(C(C)=O)C(c2ccc(C)o2)S1 (stereo not drawn)	16	.
COC(=O)C1=C(C(=O)OC)SC(=C2C(=S)C(C)(C)Nc3ccc(OC)cc32)S1	.	.
COc1nc2c(C)cccc2cc1-c1noc(C)n1	.	.
CC(C)c1ccc(C2CC(=O)N3CN(Cc4ccco4)CSC3=C2C#N)cc1 (stereo not drawn)	.	.
CCc1noc2nc(C)nc(N3CCCC(C(=O)NCc4ccc(C)o4)C3)c12 (stereo not drawn)	.	/
O=C(NCCN1CCOCC1)c1noc2c1CCCC2	.	/
O=C(/C=C/c1ccc(O)c(O)c1)c1ccc(O[C@@H]2O[C@H](CO)[C@@H](O)[C@H](O)[C@H]2O)c(O)c1O	31.2	/
Cc1nn(-c2cccc(Cl)c2)c2nc(-c3ccccn3)cc(C(F)(F)F)c12	.	.
N#Cc1nc(-c2ccc(S(=O)(=O)N3CCc4ccccc4C3)cc2)oc1NCCCn1ccnc1	.	11
Cc1cc2n(n1)CCC(=O)N2CCCC(=O)N1CCC(N2CCCCC2)CC1	.	/
CC(C)NC(=O)c1ccc2c(c1)CCN2S(C)(=O)=O	.	.
CCOC(=O)c1nc(-c2ccccn2)no1	.	.
O=C(Nc1ccc(O)cc1)c1cccc(-n2cnnc2)n1	12.4	/
O=C1CCC(=O)N1CCCn1c2ccccc2c2nc3ccccc3nc21	.	14.4
c1ccc2c(C3Nc4cccc5cccc(c45)N3)cccc2c1	8.22	.
CCOC(=O)C1=CS/C(=C2/C(=S)C(C)(C)Nc3cc(C)ccc32)S1	.	.
